hgDAF12 agonist: activates the H. glycines DAF-12 receptor ligand-binding domain. HEK293 GAL4-hgDAF12 UAS-luciferase reporter, agonist luminescence; normalized to butyrate control. activation, % at 6.8 µM. 370,000 tested, 1.8% active. AID 687014;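 active means activation above a cutoff set at the mean of all screened compounds plus 3 SD, cut at about 10% in these data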;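 further: 0% = DMSO wells and 100% = sodium butyrate wells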
ssDAF-12 act: activators of S. stercoralis DAF-12 nuclear receptor | AID 652126 | HEK293 ssDAF-12/GRIP1 lit1-tk-luc reporter, luminescence; % of 3 µM dafachronic acid response | 370,000 tested, 1% active | activation, % at 6.8 µM;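 active means activation above the mean over all tested compounds plus 3 SD, cut at about 0.9% in these data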;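 further: 0% = DMSO-only wells and 100% = 3 µM delta7-dafachronic acid wells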
DAX1 inh-1: inhibitors of human orphan nuclear receptor DAX1 (NR0B1). P51843. inhibition, % at 6.75 µM. 340,000 tested, 0.99% active. HEK293 Gal4-DAX1 luciferase reporter, luminescence;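 active means inhibition above the mean over all tested compounds plus 3 SD, cut at about 4.2% in these data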;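 further: 0% = DAX1-transfected cells with DMSO and 100% = empty-vector control cells with DMSO; inhibition shows as a rise in luminescence from relieved DAX1 repression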
Target sequence (P51843 207-470 limits assumed): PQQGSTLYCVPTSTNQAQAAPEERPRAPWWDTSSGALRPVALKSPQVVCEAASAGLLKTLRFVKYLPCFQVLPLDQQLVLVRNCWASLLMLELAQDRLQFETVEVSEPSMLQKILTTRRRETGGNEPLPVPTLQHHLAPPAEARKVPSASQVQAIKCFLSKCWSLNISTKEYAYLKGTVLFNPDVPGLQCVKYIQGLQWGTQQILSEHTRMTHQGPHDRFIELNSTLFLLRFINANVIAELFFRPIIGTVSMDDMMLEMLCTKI
DAX1 inh-2: DAX1 (NR0B1) inhibition, primary screen; HEK293T StAR-luciferase reporter, SF-1/DAX-1 repression relief; inhibition, % at 6.8 µM; 370,000 tested, 1.1% active;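 active means inhibition above the mean over all tested compounds plus 3 SD, cut at about 3.6% in these data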;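 further: 0% = DAX-1 cells with DMSO and 100% = cells lacking DAX-1 with DMSO; higher inhibition means more luminescence from relief of DAX-1 repression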
hcDAF12 agonist: activators of H. contortus DAF-12 nuclear receptor. 370,000 tested, 1.4% active. activation, % at 6.8 µM. AID 652067. HEK293 hcDAF-12 lit1-tk-luc reporter, luminescence; 0% DMSO, 100% Δ7-dafachronic acid;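 active means activation above the mean of all tested compounds plus 3 SD, cut at about 5.5% in these data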;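 further: 100% = response to 3 µM Δ7-dafachronic acid high control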
The depositor's hits bear a star; . = no result given. Most compounds without a hit are left out; they make up all but 4.1% or so of the library.

SMILES | hgDAF12 agonist | ssDAF-12 act | DAX1 inh-1 | DAX1 inh-2 | hcDAF12 agonist
O=[N+]([O-])c1ccc(S(=O)(=O)Nc2nc(-c3ccccc3)cs2)cc1 | -2 | 0 | 0 | 0 | -1
Cc1sc2nc(COC(=O)CNC(=O)c3ccccc3Cl)[nH]c(=O)c2c1C | 0 | -1 | . | 1 | -1
O=C(Nc1ccc(CN2CCOCC2)cc1)c1ccccc1F | 12* | 0 | 0 | 3 | 2
COc1ccc(C(=O)Nc2nncs2)cc1S(=O)(=O)N1CC(c2ccccc2)CC1=O (centres undefined) | -4 | -1 | 8.0* | 0 | -2
CCCN1C(=O)c2ccc(C(=O)Nc3nccs3)cc2C1=O | 0 | -2 | 0 | 0 | -1
CCOC(=O)c1c(-c2ccccc2)nc2cc(C)ccn12 | 7 | -2 | 4.6* | 1 | -1
O=C(O)Cn1cc(C(=S)N2CCCCC2)c2ccccc21 | 0 | -2 | 6.2* | 1 | 3
CCN(CC)c1ccc(Nc2nc(-c3cccnc3)cs2)cc1 | 6 | -1 | 0 | 0 | 0
O=C(Nc1ccc(F)cc1)Nc1ccccc1F | 11* | -1 | 0 | 1 | 3
COc1ccc(-c2nnc(SCC(=O)Nc3ccccc3OC)o2)cc1 | 7 | 0 | 2 | 4.3* | 1
COc1ccc(-c2nnn(CC(=O)N(CCCN3CCOCC3)C(C(=O)NC3CCCC3)c3ccco3)n2)cc1 (centres undefined) | -2 | -1 | 5.2* | 0 | -1
CCCCNC(=O)C[C@@H]1C(=O)N(CCc2ccc(Cl)cc2)C2=CCCCC[C@]21C(=O)OC | -1 | -1 | . | -1 | 0
COC(=O)c1ccc2nc(NC(=O)CSCC(=O)OCC(=O)c3ccccc3)sc2c1 | 13* | 0 | 3 | 2 | 4
COc1ccc(NC(=O)OC(C)C)cc1 | 11* | 0 | 1 | 2 | 4
CCOC(=O)c1[nH]c2ccccc2c1NC(=O)CC | 5 | 0 | 0 | 1 | 6.1*
Cc1ccccc1NC(=O)Nc1cc(-c2ccccc2)nn1C | 1 | -1 | 6.6* | 0 | 1
CC(C)CNC(=O)OCc1cn(Cc2ccc(C(F)(F)F)cc2)nn1 | -2 | -1 | . | 0 | -1
C=CCOc1ccc(CNc2ccc(NC(=O)CCC)cc2)cc1OCC | 3 | -2 | 4.5* | -1 | -2
Cc1ccc(N=CNc2ccc(C)cc2C)c(C)c1 | -1 | 1.8* | . | 0 | 0
Cc1cc(C(=O)Nc2ccc(F)cc2)n(-c2ccccc2)n1 | 0 | -1 | . | -1 | -1
O=C(/C=C(\Nc1cccc(Cl)c1)c1ccccc1)c1ccccc1 | 7 | 0 | . | 3.7* | 0
O=C(Nc1ccccc1)Nc1nccs1 | 3 | -1 | 0 | 0 | 1
CCCCCCCCN1C(=O)[C@@H](CC(=O)N2CCC(c3ccccc3)CC2)C[C@@]2(C(=O)OC)C1=C[C@H](C1CCCC1)O[C@@H]2C | -2 | -1 | . | 0 | -2
CCC(C)(C)C1CCc2[nH]nc(C(=O)N/N=C(\C)c3ccco3)c2C1 (centres undefined) | -4 | -1 | 2 | -1 | -2
Cc1onc(-c2ccccc2)c1C(=O)Nc1ccc(NC(=O)c2c(-c3ccccc3)noc2C)cc1 | 1 | -1 | 5.1* | 0 | 2
SMILES | hgDAF12 agonist | ssDAF-12 act | DAX1 inh-1 | DAX1 inh-2 | hcDAF12 agonist
COC(=O)C1CN(CC(C)C)CCS(=O)(=O)N1Cc1ccc(C(F)(F)F)cc1 (centres undefined) | -6 | -1 | . | -1 | -2
CCCCC(=O)N/C(N)=N/c1nc2ccccc2o1 | 12* | 0 | 16* | 1 | 1
CC(/C=N/NC(=O)c1cccc(F)c1)=C\c1ccccc1 | 12* | 0 | 1 | 3 | 4
CC1CCCCC12NC(=O)N(CC(=O)N1CCc3ccccc31)C2=O (centres undefined) | 2 | 1 | 0 | -1 | 5.8*
Cc1cccc(/C=N/NC(=O)c2ccc3c(c2)OCCO3)c1O | 6 | 1.1* | -3 | 0 | 4
Cc1ccc(CNC(=O)Nc2ccc(C)cc2)cc1 | 4 | 0 | 1 | 0 | 1
O=C(NC1CCCCC1)C1CCCN(S(=O)(=O)c2cnc[nH]2)C1 (centres undefined) | -1 | -2 | 5.0* | 0 | 0
COc1ccc2nc(NC(=O)c3ccccc3[N+](=O)[O-])sc2c1 | 1 | -1 | 4.4* | 0 | 2
COc1ccc(C(=O)N[C@H](C(=O)Nc2nc3ccccc3[nH]2)C(C)C)cc1 | 13* | 0 | 2 | 1 | 3
O=C(CSc1ccc(-c2ccccc2)nn1)c1cccs1 | 12* | -1 | 0 | 1 | 1
COc1cc(OC)c(C(=O)O/N=C(\N)c2ccccn2)cc1OC | 2 | -1 | 1 | 0 | -2
CCOC(=O)Cn1cc(CN2C(C(=O)OC)CN(Cc3ccc(OC)cc3)CCS2(=O)=O)nn1 (centres undefined) | 0 | -2 | . | 1 | -1
Cc1ccc(OCc2nnc(SCC(=O)Nc3cccc4ccccc34)n2Cc2ccco2)cc1 | 0 | -2 | . | -1 | -3
COc1ccc(-c2cc(C(=O)N/N=C/C(C)=C\c3ccco3)[nH]n2)cc1 | 0 | 0 | . | 0 | 3
Cc1c(C2Nc3ccccc3C2C)[nH]c2ccccc12 (centres undefined) | -4 | 1 | . | -1 | 4
O=S1(=O)CC(O)C(N(CCO)C(=S)Nc2ccccc2)C1 (centres undefined) | -1 | -1 | 5.3* | 0 | 1
Cc1cnc(C=O)c2cccc([N+](=O)[O-])c12 | 0 | 0 | 0 | -1 | 5.9*
O=C(CNC(=O)c1ccco1)Nc1ccc(F)c(Cl)c1 | -2 | -1 | -1 | 0 | -2
CC(C)C[C@@H]1COc2cc(Br)ccc2S(=O)(=O)N1Cc1cn(CC2CCCCC2)nn1 | -1 | -1 | . | -1 | -1
O=C(Nc1ccc(CN2CCOCC2)cc1)c1cc2ccccc2o1 | 8 | 0 | -1 | 3.6* | 6
Cc1ccc(C=C2C(=O)c3ccccc3C2=O)o1 | 5 | -1 | 1 | 0 | 6.3*
Cc1cc(C(=O)N2CCC(CO)(Cc3cccc(C(F)(F)F)c3)CC2)n[nH]1 | -2 | -1 | -1 | 0 | -1
c1ccc(-c2nc3ccccc3n2C(c2ccccc2)c2nc3ccccc3[nH]2)cc1 (centres undefined) | 12* | 0 | . | 4 | 5
CC(O)CNc1nc2sc3c(c2c(=O)n1Cc1ccco1)CCCCC3 (centres undefined) | 2 | 0 | 1 | 0 | 1
S=C(NCc1ccccn1)Nc1ccc(Br)cc1Cl | 6 | 0 | 5.6* | 2 | 1
CC(=O)N1CCC(=NNc2nc3ccccc3s2)CC1 | 7 | 1 | 0 | 1 | 6.5*
O=S(=O)(c1ccc(C(F)(F)F)cc1)N1CCCc2nc(-c3ccc(F)cc3)ccc21 | 4 | -1 | . | 0 | 3

Compound activity deposited in PubChem by The Scripps Research Institute Molecular Screening Center.
